Assay results as given in the supplement of paper PMC12669032.

Legend:
Assay in all cases: growth AUC relative to DMSO control (median of replicates) (fraction); higher = more growth (less inhibition), active = hit call of the paper
Conditions in all cases: 20 µM; 24 h;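 active = AUC reduced over 20% with Padj below 0.05 in at least 2 of 3 replicates; inactive = otherwise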
Akkermansia muciniphila = tested on: Akkermansia muciniphila
Method in brief: (§1)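 Gut bacterial monocultures were grown anaerobically at 37 °C in mGAM, starting at OD600 0.05, with 20 µM compound (1% DMSO) in round-bottom 96-well plates under pierced gas-permeable seals. OD600 was read hourly for 24 h. Area under the growth curve (minimum OD set to 0) was normalised to the plate median of DMSO controls, or to row and column medians on the industrial chemical plate. The value is the median of three biological replicates grown on separate days.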

Bacteroides caccae = tested on: Bacteroides caccae
Method in brief: as §1

Bacteroides clarus = tested on: Bacteroides clarus
Method in brief: as §1

Bacteroides dorei = tested on: Bacteroides dorei
Method in brief: as §1

Bacteroides stercoris = tested on: Bacteroides stercoris
Method in brief: as §1

[1] = tested on: Bacteroides thetaiotaomicron
Method in brief: as §1

Bacteroides uniformis = tested on: Bacteroides uniformis
Method in brief: as §1

[2] = tested on: Bifidobacterium longum subsp. longum
Method in brief: as §1

Clostridium difficile = tested on: Clostridium difficile
Method in brief: as §1

Collinsella aerofaciens = tested on: Collinsella aerofaciens
Method in brief: as §1

Measured: growth AUC

C#CCN1C(=O)COc2cc(F)c(N3C(=O)C4=C(CCCC4)C3=O)cc21
inactive: Akkermansia muciniphila 1.23 | Bacteroides caccae 1.01 | Bacteroides clarus 0.994 | Bacteroides dorei 0.931 | Bacteroides stercoris 1 | [1] 1 | Bacteroides uniformis 0.959 | [2] 1.02 | Clostridium difficile 0.929 | Collinsella aerofaciens 0.944

O=C(O)COc1cc(Cl)c(Cl)cc1Cl
inactive: Akkermansia muciniphila 0.934 | Bacteroides caccae 1.02 | Bacteroides clarus 0.954 | Bacteroides dorei 1.01 | Bacteroides stercoris 0.978 | [1] 0.985 | Bacteroides uniformis 1.01 | [2] 0.708 | Clostridium difficile 1.01 | Collinsella aerofaciens 1.07

CON(C)C(=O)Nc1ccc(Cl)cc1
inactive: Akkermansia muciniphila 0.997 | Bacteroides caccae 1.02 | Bacteroides clarus 0.983 | Bacteroides dorei 1.03 | Bacteroides stercoris 0.97 | [1] 1.03 | Bacteroides uniformis 0.999 | [2] 1.12 | Clostridium difficile 1 | Collinsella aerofaciens 1.02

CC(Oc1ccc(Oc2ccc(C(F)(F)F)cn2)cc1)C(=O)O (stereo not given)
inactive: Akkermansia muciniphila 1.17 | Bacteroides caccae 0.992 | Bacteroides clarus 1.02 | Bacteroides dorei 0.943 | Bacteroides stercoris 1.04 | [1] 1.01 | Bacteroides uniformis 0.899 | [2] 1.05 | Clostridium difficile 0.917 | Collinsella aerofaciens 0.941

CCS(=O)(=O)c1cccnc1S(=O)(=O)NC(=O)Nc1nc(OC)cc(OC)n1
inactive: Akkermansia muciniphila 0.976 | Bacteroides caccae 1.01 | Bacteroides clarus 0.983 | Bacteroides dorei 0.993 | Bacteroides stercoris 0.963 | [1] 0.981 | Bacteroides uniformis 0.974 | [2] 0.995 | Clostridium difficile 0.942 | Collinsella aerofaciens 1

CN(C)NC(=O)CCC(=O)O
inactive: Akkermansia muciniphila 0.948 | Bacteroides caccae 1 | Bacteroides clarus 1.01 | Bacteroides dorei 1.04 | Bacteroides stercoris 1.01 | [1] 0.998 | Bacteroides uniformis 0.992 | [2] 1.01 | Clostridium difficile 0.991 | Collinsella aerofaciens 1

O=C(Nc1ccccc1-c1ccc(Cl)cc1)c1cccnc1Cl
inactive: Akkermansia muciniphila 0.987 | Bacteroides caccae 0.998 | Bacteroides clarus 0.986 | Bacteroides dorei 0.998 | Bacteroides stercoris 1.01 | [1] 0.958 | Bacteroides uniformis 0.966 | [2] 1.03 | Clostridium difficile 0.998 | Collinsella aerofaciens 0.999

Cc1ccc(NC(=O)c2snnc2C)cc1Cl
inactive: Akkermansia muciniphila 0.741 | Bacteroides caccae 0.968 | Bacteroides clarus 0.914 | Bacteroides dorei 1.03 | Bacteroides stercoris 0.879 | [1] 0.905 | Bacteroides uniformis 1.02 | [2] 0.898 | Clostridium difficile 1 | Collinsella aerofaciens 1.05

C=CCC1=C(C)C(OC(=O)C2C(C=C(C)C)C2(C)C)CC1=O (mixture of isomers)
inactive: Akkermansia muciniphila 1.05 | Bacteroides caccae 0.96 | Bacteroides clarus 1.04 | Bacteroides dorei 0.962 | Bacteroides stercoris 0.924 | [1] 0.972 | Bacteroides uniformis 0.936 | [2] 0.96 | Clostridium difficile 0.962 | Collinsella aerofaciens 0.941

COP(=S)(OC)SCN1C(=O)c2ccccc2C1=O
inactive: Akkermansia muciniphila 0.901 | Bacteroides caccae 0.971 | Bacteroides clarus 0.966 | Bacteroides dorei 1 | Bacteroides stercoris 0.97 | [1] 0.978 | Bacteroides uniformis 0.975 | [2] 0.951 | Clostridium difficile 0.94 | Collinsella aerofaciens 0.965

CCNc1nc(Cl)nc(NCC)n1
inactive: Akkermansia muciniphila 0.894 | Bacteroides caccae 1 | Bacteroides clarus 1.01 | Bacteroides dorei 1.02 | Bacteroides stercoris 1.02 | [1] 1.01 | Bacteroides uniformis 1.01 | [2] 1.05 | Clostridium difficile 1.01 | Collinsella aerofaciens 1.04

C=CCN=C=S
inactive: Akkermansia muciniphila 0.98 | Bacteroides caccae 0.968 | Bacteroides clarus 0.993 | Bacteroides dorei 1.01 | Bacteroides stercoris 0.977 | [1] 1.02 | Bacteroides uniformis 1.02 | [2] 0.999 | Clostridium difficile 1.01 | Collinsella aerofaciens 1.02

COCCOC(=O)C(C#N)(C(=O)c1ccccc1C(F)(F)F)c1ccc(C(C)(C)C)cc1 (stereo not given)
inactive: Akkermansia muciniphila 1.07 | Bacteroides caccae 0.937 | Bacteroides clarus 0.965 | Bacteroides dorei 0.927 | Bacteroides stercoris 0.941 | [1] 1.01 | Bacteroides uniformis 0.942 | [2] 1.01 | Clostridium difficile 0.943 | Collinsella aerofaciens 0.885

CC(=O)O.CC(=O)O.CC(=O)O.NC(N)=NCCCCCCCCNCCCCCCCCN=C(N)N
inactive: Akkermansia muciniphila 0.692 | Clostridium difficile 0.869 | Collinsella aerofaciens 0.871
active: Bacteroides caccae 0.639 | Bacteroides clarus 0.523 | Bacteroides dorei 0.0196 | Bacteroides stercoris 0.0269 | [1] 0.0154 | Bacteroides uniformis 0.158 | [2] 0.195

CNC(=O)Oc1ccc(N(C)C)c(C)c1
inactive: Akkermansia muciniphila 1.05 | Bacteroides caccae 0.855 | Bacteroides clarus 1.01 | Bacteroides dorei 0.983 | Bacteroides stercoris 1.41 | [1] 0.994 | Bacteroides uniformis 1 | [2] 0.979 | Clostridium difficile 0.99 | Collinsella aerofaciens 0.932

CC(C)C(C(=O)OC(C#N)c1cccc(Oc2ccccc2)c1)c1ccc(OC(F)F)cc1 (stereo not given)
inactive: Akkermansia muciniphila 0.959 | Bacteroides caccae 0.981 | Bacteroides clarus 0.956 | Bacteroides dorei 1.02 | Bacteroides stercoris 1.08 | [1] 0.987 | Bacteroides uniformis 1.01 | [2] 0.965 | Clostridium difficile 1.01 | Collinsella aerofaciens 1.01

COC(=O)C(C)(Cl)Cl
inactive: Akkermansia muciniphila 0.86 | Bacteroides caccae 0.984 | Bacteroides clarus 1.01 | Bacteroides dorei 1.02 | Bacteroides stercoris 1 | [1] 1.04 | Bacteroides uniformis 0.968 | [2] 1.02 | Clostridium difficile 1.01 | Collinsella aerofaciens 1.01

C/C(=N/Nc1nc(C)cc(C)n1)c1ccccc1C
inactive: Akkermansia muciniphila 1.24 | Bacteroides caccae 1.01 | Bacteroides clarus 1.06 | Bacteroides dorei 1 | Bacteroides stercoris 1.1 | [1] 0.963 | Bacteroides uniformis 1.03 | [2] 1.01 | Clostridium difficile 0.99 | Collinsella aerofaciens 0.979

ClC1=C(Cl)C2(Cl)[C@H]3[C@@H]4O[C@@H]4[C@H](Cl)[C@H]3C1(Cl)C2(Cl)Cl (single isomer, unassigned; isomer b)
inactive: Akkermansia muciniphila 1.29 | Bacteroides caccae 0.98 | Bacteroides clarus 0.973 | Bacteroides dorei 0.933 | Bacteroides stercoris 0.752 | [1] 0.96 | Bacteroides uniformis 0.89 | [2] 1.19 | Clostridium difficile 1.01 | Collinsella aerofaciens 0.957

CCOP(=S)(OCC)Oc1cc(Cl)c(Br)cc1Cl
inactive: Akkermansia muciniphila 0.917 | Bacteroides caccae 0.936 | Bacteroides clarus 0.94 | Bacteroides dorei 1.02 | Bacteroides stercoris 0.953 | [1] 0.979 | Bacteroides uniformis 0.966 | [2] 0.954 | Clostridium difficile 0.977 | Collinsella aerofaciens 0.98

COC(=O)NCc1cc(/C(C)=N/OCc2cccc(C)n2)ccc1Cl
inactive: Akkermansia muciniphila 1.06 | Bacteroides caccae 0.965 | Bacteroides clarus 0.947 | Bacteroides dorei 0.946 | Bacteroides stercoris 0.972 | [1] 0.944 | Bacteroides uniformis 0.808 | [2] 0.981 | Clostridium difficile 0.956 | Collinsella aerofaciens 1.01

CCN(C(=O)n1nnn(-c2ccccc2Cl)c1=O)C1CCCCC1
inactive: Akkermansia muciniphila 0.87 | Bacteroides caccae 0.84 | [2] 0.988 | Clostridium difficile 0.992 | Collinsella aerofaciens 0.925
active: Bacteroides clarus 0.508 | Bacteroides dorei 0.513 | Bacteroides stercoris 0.118 | [1] 0.107 | Bacteroides uniformis 0.0622

CNC(=S)S
inactive: Akkermansia muciniphila 1.07 | Bacteroides caccae 1.01 | Bacteroides clarus 1.04 | Bacteroides dorei 0.996 | Bacteroides stercoris 1.08 | [1] 1.02 | Bacteroides uniformis 1 | [2] 1.37 | Clostridium difficile 0.999 | Collinsella aerofaciens 0.996

O=S1OCC2C(CO1)C1(Cl)C(Cl)=C(Cl)C2(Cl)C1(Cl)Cl (stereo not given)
inactive: Akkermansia muciniphila 1.08 | Bacteroides caccae 1 | Bacteroides clarus 0.962 | Bacteroides dorei 0.999 | Bacteroides stercoris 0.779 | [1] 0.976 | Bacteroides uniformis 0.874 | [2] 1.04 | Clostridium difficile 0.992 | Collinsella aerofaciens 0.971

C=CCC1=C(C)C(OC(=O)[C@@H]2[C@@H](C=C(C)C)C2(C)C)CC1=O (stereo not given in full)
inactive: Akkermansia muciniphila 1.01 | Bacteroides caccae 0.983 | Bacteroides clarus 1.02 | Bacteroides dorei 1.05 | Bacteroides stercoris 1.08 | [1] 0.96 | Bacteroides uniformis 1.01 | [2] 1 | Clostridium difficile 1.04 | Collinsella aerofaciens 1.03

C1CCC(NC2CCCCC2)CC1.O=NO
inactive: Akkermansia muciniphila 0.874 | Bacteroides caccae 0.983 | Bacteroides clarus 0.991 | Bacteroides dorei 0.991 | Bacteroides stercoris 0.831 | [1] 0.984 | Bacteroides uniformis 0.943 | [2] 0.967 | Clostridium difficile 1.01 | Collinsella aerofaciens 1.08

COC[C@H](C)N(C(=O)CCl)c1c(C)csc1C
inactive: Akkermansia muciniphila 1.08 | Bacteroides caccae 1 | Bacteroides clarus 0.983 | Bacteroides dorei 0.951 | Bacteroides stercoris 0.95 | [1] 1 | Bacteroides uniformis 0.981 | [2] 1.04 | Clostridium difficile 0.976 | Collinsella aerofaciens 1

O=C(Cc1ccccc1)N/C(=N\OCC1CC1)c1c(C(F)(F)F)ccc(F)c1F
inactive: Akkermansia muciniphila 1.23 | Bacteroides caccae 0.936 | Bacteroides clarus 0.965 | Bacteroides dorei 0.945 | Bacteroides stercoris 0.852 | [1] 0.959 | Bacteroides uniformis 0.912 | [2] 0.975 | Clostridium difficile 0.957 | Collinsella aerofaciens 0.915
